Compound activity as filed in PubChem BioAssay.
HCV inh: qHTS Assay for Inhibitors of Hepatitis C Virus (HCV); actives 3.4% (n = 340,000); AID 651820, 2012; Huh7.5.1 HCVcc-Cre infection, luciferase reporter, 44 h; Potency, µM (titrated, usually from 41.8 µM), for inactives: at the top dose activity change, negative = inhibition, usual class: inhibitors; also: potency is read from the fitted curve at half-maximal effect; % is scaled to controls: 0 for no effect and ±100 for the full control effect
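Reporter virus HCVcc-Cre (~0.5 moi) infects cells exposed to compound; seeding density 1,000 cells/well with 4 h settling beforehand. Luminescence, 15 sec read, taken 44 h post-infection following a 15 min RT substrate incubation.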
HCMV inh: qHTS Assay for inhibitors of the human cytomegalovirus (HCMV) | HFF cells, HCMV-luciferase reporter, 72 h; active compounds read low | activity change, negative = inhibition, % at 57.5 µM | actives 4.5% (n = 410,000); in the data active = activity change below about -60%; inconclusive = no clear call, values can overlap the other calls; inactive = above about -39%; also: % is scaled to controls: 0 for no effect and ±100 for the full control effect
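Luciferase read-out from HCMV-luciferase-infected HFFs (MOI 1 PFU/cell) 72 h post infection at 37C; compounds added after 16 h cell attachment; activity normalized between buffer-only basal and Salinomycin (10uM) inhibitor controls.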
Shiga inhibitor: A qHTS for Small Molecule Inhibitors of Shiga Toxin; Vero cells, Shiga toxin protein synthesis inhibition reporter; inhibition, % at 38.7 µM; actives 9.2% (n = 290,000); in the data active = inhibition mostly above about 28%, no sharp cut-off; inactive = mostly below about 43%; also: 0% is about no effect
Cycloheximide cs: Cycloheximide Counterscreen for Small Molecule Inhibitors of Shiga Toxin; cell reporter, cycloheximide protein synthesis inhibition counterscreen; max response, %; actives 12% (n = 300,000); in the data active = max response mostly above about 13%, no sharp cut-off; inactive = mostly below about 14%; also: read at 38.3 µM for the half of the compounds with a filed dose; 0% is about no effect
Pf growth 96h: Primary qHTS for delayed death inhibitors of the malarial parasite plastid, 96 hour incubation; P. falciparum luciferase reporter growth, 96 h; Potency, µM (highest dose often 28.7 µM), for the others: top-dose activity change, negative = inhibition, actives largely listed as inhibitors; actives 6.9% (n = 320,000); also: potency is read from the fitted curve at half-maximal effect; % is scaled to controls: 0 for no effect and ±100 for the full control effect
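96 h incubation, 37 C, 5% CO2, of luciferase-reporter P. falciparum-infected RBCs (2% hematocrit, 0.05% parasitemia final) with test compounds; endpoint luminescence.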
Pf growth 48h: Primary qHTS for delayed death inhibitors of the malarial parasite plastid, 48 hour incubation | actives 5.9% (n = 310,000) | P. falciparum luciferase growth in erythrocytes, 48 h | Potency, µM (top dose mostly 28.7 µM), for the others: at the top dose activity change, negative = inhibition, usual class: inhibitors | AID 504832, 2011; also: potency is read from the fitted curve at half-maximal effect; % is scaled to controls: 0 for no effect and ±100 for the full control effect
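Erythrocytes infected with P. falciparum carrying an integrated firefly luciferase reporter (2% hematocrit, 0.1% parasitemia final) were exposed to compounds in RPMI 1640 with 0.5% Albumax at 37 C, 5% CO2. Growth inhibition was scored as reduced luminescence.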
Starred values were filed as active, the others as inactive; ? = inconclusive; . = no result shown. Most compounds without a hit are left out; they make up all but 21% or so of the library. Unless noted, calls follow the shape of the dose curve; as a rule, active = well fitted inhibition curve with a large enough effect; inconclusive = small, poorly fitted or top-dose-only effect, or another doubt; inactive = no such curve, though single readings can be large or run the other way.

SMILES	HCV inh	HCMV inh	Shiga inhibitor	Cycloheximide cs	Pf growth 96h	Pf growth 48h
Cc1nc(-c2cccc(NC(=O)c3ccc(-n4nccc4C)cc3)c2)cs1	10µM*	0.0	.	.	?	14.6%
CCCn1c2ccccc2c2cnn(CC(=O)NCCCN(Cc3ccccc3)C(C)C)c(=O)c21	.	-20.2	.	.	.	.
Cc1nc(Sc2nnnn2C)c2c3c(sc2n1)CCC3	4.2%	-102.7*	-17.9	-1.2	66.4%	.
CCOc1cc2sc(N3CCC(C(=O)Nc4ccc(C(C)C)cc4)CC3)nc2cc1Br	.	149.8	120.5*	55.9*	.	.
Cc1cc(Br)ccc1OCC(=O)NNC(=O)Cc1ccccc1	-24.5%	21.6	-2.5	-2.2	1.4%	9.6%
Cn1cccc1C1Nc2ccccc2NC2=C1C(=O)CC(C)(C)C2 (stereo not drawn)	-22.2%	24.2	63.6	31.4*	17.3%	19.6%
O=C(Nc1ccccc1N1CCN(C(=O)c2ccc(Cl)cc2)CC1)c1ccc([N+](=O)[O-])o1	?	.	3.6	9.8	-15.9%	6.57µM*
Cc1nc(-c2ccccc2)sc1C1(C)CC(c2ccc([N+](=O)[O-])cc2)=NO1 (stereo not drawn)	-13.3%	-10.4	-2.1	-3.3	49.9%	43.4%
Cc1ccc(C(=O)Nc2ccc(S(=O)(=O)Nc3cnc4ccccc4n3)cc2)cc1	18.0%	0.5	71.6	20.0*	48.4%	51.3%
Cc1ncsc1CCOC(=O)c1ccc(N2CCOCC2)c([N+](=O)[O-])c1	-4.1%	-61.1*	57.7	27.3	-4.8%	-25.2%
Cc1cc(Cl)ccc1NC(=O)CN1C(=O)C(=O)c2ccccc21	.	18.3	.	.	.	.
Cc1ccccc1N(CC(=O)NCCSc1ccccn1)S(=O)(=O)c1ccccc1	13.5%	-25.8	-12.7	-2.2	10.4µM*	?
Cc1sc(NC(=O)c2ccccc2)c(C#N)c1-c1ccccc1	?	-14.9	26.1*	42.6*	4.15µM*	103.7%
Fc1ccc(N2CCN(Cc3cnc(Cl)s3)CC2)cc1	4.2%	-9.3	7.7	-0.9	20.0%	-10.5%
CC1Cc2ccccc2N1C(=O)CCNS(=O)(=O)c1cccc2nsnc12 (stereo not drawn)	2.2%	2.6	-7.3	-2.6	2.62µM*	-11.4%
Cc1cc2c(cc3c(SCc4ccc(Cl)cc4)nnc(C)n32)o1	.	-11.8	.	.	.	.
Cc1ccc(C)c(SCC(=O)N(C)CC(=O)Nc2ccc(N3CCOCC3)cc2)c1	-15.8%	-12.2	.	.	-7.0%	-14.0%
O=C(Cn1cccn1)N1CCCC(N2CCN(c3cccc(C(F)(F)F)c3)CC2)C1 (stereo not drawn)	.	-2.6	-7.2	22.0	-1.1%	?
CCOc1ccc(S(=O)(=O)N2CCC(N3CCN(Cc4ccc(C)cc4)C(=O)C3=O)CC2)cc1	.	13.4	.	.	.	.
O=C(Cn1cc2c(n1)CCCC2)N1CCCc2ccccc21	-0.5%	7.6	76.3*	18.0*	-17.9%	4.1%
CC(=O)N1CCCN(Cc2cn(-c3cc(C)ccc3C)nc2-c2ccccc2)CC1	-9.8%	9.5	-9.3	-2.2	-18.0%	16.5µM*
Cc1cc(C)nc(N2CCCC(C(=O)Nc3nnc(C)s3)C2)n1 (stereo not drawn)	.	40.0	-24.7	-4.2	.	25.8%
CS(=O)(=O)c1nc(-c2ccc(Br)cc2)cc(-c2ccccc2)c1C#N	?	-98.8*	-10.6	1.1	?	.
Cc1nnc(Oc2ccccc2F)c2ccccc12	4.4%	52.5	105.7*	33.4*	41.6%	57.7%
CSc1ccccc1OCc1cc(C(=O)NCc2csc(C(C)C)n2)no1	-11.7%	8.7	14.6	16.9*	55.2%	?
Cc1ccc(/C=C2/NC(=O)N(Cc3ccccc3F)C2=O)o1	2.5%	-72.3*	-1.3	4.5	?	-1.7%
COc1ccc(S[C@]2(C(=O)N3CCCC3)CC(=O)N(c3ccccc3)[C@@H]2c2ccc(OC)cc2)cc1	.	-24.5	.	.	.	.
COc1ccc(C(=O)NCCCN2CCCC2=O)cc1	-3.1%	5.7	11.9	9.1	.	31.1%
CC(=O)Nc1ccc(S(=O)(=O)N2CCC(C(=O)NCc3ccncc3)CC2)cc1	9.9%	-32.6	-3.1	1.1	-4.6%	6.5%
O=C(COC(=O)c1cc([N+](=O)[O-])ccc1NCCO)Nc1ccc2c(c1)OCO2	11.2µM*	-9.1	13.9	6.4	-3.2%	21.2%
